Screens (PubChem BioAssay)
Shown are actives, neighbours in structure and some others; about 6.7% of the full set was active somewhere.
Pf Dd2 inh = P. falciparum Dd2 growth inhibitors, primary screen, SYBR Green fluorescence, single dose replicates; hit rate 2.3% among 94,000; activity change, % at 10 µM; 72 h; hits give low values; in the data active = activity change below about -80%; inconclusive = no clear call, values can overlap the other calls
T cruzi growth-1 = T. cruzi intracellular proliferation inhibitors, primary screen, cell-based, beta-gal Tulahuen parasites, NIH3T3 host, luminescence; T. cruzi beta-gal in NIH3T3, GalScreen luminescence, 90 h; inhibition, % at 8.34 µM; hit rate 5.9% among 77,000; AID 624255, 2012;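 active = mean inhibition above about 93%, with at least 55% of replicates each passing it, limit read from the data, passing the limit was not always enough; inconclusive = only one of those two conditions holds; inactive = neither condition holds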
C diff growth = C. difficile growth inhibitors, primary screen, HTS | Clostridium difficile clinical isolate growth, OD600, 24 h; hits give low values | growth activity, negative = inhibition, % at 16 µg/mL (by protocol) | hit rate 0.25% among 86,000 | AID 1259249, 2017;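 active = mean growth activity at or below -80% and every replicate also at or below -80%; inconclusive = mean at or below -80% but some replicate above -80%; inactive = mean growth activity above -80%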;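 note: 0% = DMSO wells and -100% = levofloxacin 16 µg/mL wells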
T cruzi growth-2 = T. cruzi intracellular proliferation inhibitors, confirmation, cell-based, NIH3T3 host, beta-gal parasite, luminescence, cherry-pick; shares compounds with T cruzi growth-1; T. cruzi beta-gal in NIH3T3, GalScreen luminescence, 90 h; inhibition, % at 8.35 µM; hit rate 72% among 5,600; AID 651739, 2012;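 active = mean replicate inhibition above about 95% and at least 55% of replicates individually reaching it, limit read from the data; inconclusive = only one of the two criteria is met; inactive = neither criterion is met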
T cruzi growth-3 = inhibitors of intracellular T. cruzi replication, confirmation, NIH3T3 host cells, beta-gal parasites, cherry-pick, set 2; shares compounds with T cruzi growth-1; T. cruzi beta-gal in NIH3T3, GalScreen luminescence, 90 h; inhibition, % at 2.09 µM; hit rate 21% among 5,600;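 active = mean inhibition above about 95%, with at least 55% of replicates also reaching it, limit read from the data; inconclusive = meets just one of the two conditions; inactive = meets neither condition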;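 note: plate controls were neutral control median for no effect and positive control median for full effect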
NIH3T3 tox = cytotoxicity in mouse NIH/3T3 fibroblasts, confirmation, cytotoxicity control for T. cruzi proliferation inhibitor project, cell-based, cherry-pick, single point. cytotoxicity (signal decrease), % at 8.35 µM. shares compounds with T cruzi growth-1. NIH/3T3 viability, CellTiter-Glo ATP luminescence, 90 h. hit rate 14% among 5,600;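 active = mean signal decrease across replicates above about 35% based on untreated-well scatter, with enough replicates individually passing, limit read from the data; inconclusive = no rule stated though some were filed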;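 note: 0% = median of neutral control wells and 100% = median of positive control wells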
NIH3T3 tox 2 = NIH/3T3 fibroblast cytotoxicity, confirmation, cytotoxicity control, cell-based, cherry-pick, single point, set 2; shares compounds with T cruzi growth-1; inhibition, % at 24.9 µM; NIH/3T3 viability, CellTiter-Glo ATP luminescence, 90 h; hit rate 56% among 5,600;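 active = mean loss of cell viability signal at or above a set limit, and enough replicates individually reaching it; inconclusive = meets only the mean limit or only the replicate share; inactive = meets neither condition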;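 note: 0% = median of neutral control wells and 100% = median of positive control wells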
The depositor's hits bear a star; u = inconclusive; x = no result shown; ! = not confirmed by another sample.

SMILES | Pf Dd2 inh | T cruzi growth-1 | C diff growth | T cruzi growth-2 | T cruzi growth-3 | NIH3T3 tox | NIH3T3 tox 2
O=C(C1CCC1)N1CC(=O)N2[C@H](CO)[C@H](c3ccc(C#CCc4ccccc4)cc3)[C@H]2C1 | -13 | x | -15 | x | x | x | x
O=C(C[C@@H]1C=C[C@@H](NC(=O)Cc2ccccn2)[C@H](CO)O1)NCCCN1CCOCC1 | 10 | 49 | x | x | x | x | x
C[C@@H]1CN([C@H](C)CO)S(=O)(=O)c2ccc(C#Cc3ccccc3F)cc2O[C@H]1CN(C)C(=O)c1ccc2c(c1)OCO2 | -81*! | 125* | -4 | 100* | 106* | 30 | 91*
O=C(NC[C@H]1CC[C@H]2[C@H](CN2Cc2cccc(Cl)c2)O1)C1CCOCC1 | 20 | x | -3 | x | x | x | x
CC(=O)N(C)C[C@H]1Oc2cc(-c3cccc(F)c3)ccc2S(=O)(=O)N([C@@H](C)CO)C[C@@H]1C | 2 | 12 | -2 | x | x | x | x
C[C@@H]1CN([C@H](C)CO)C(=O)c2cc(C#CC3CCCC3)cnc2O[C@@H]1CN(C)Cc1ccncc1 | 2 | 17 | 5 | x | x | x | x
C[C@@H](O)C#Cc1ccc([C@H]2[C@H](CO)N3CCCCN(S(=O)(=O)c4ccccc4)C[C@@H]23)cc1 | -19 | 105* | -6 | 71 | -3 | 2 | 5
NCC[C@@H]1CC[C@@H](NC(=O)Nc2ccc(F)cc2)[C@@H](CO)O1 | 23 | -45 | 2 | x | x | x | x
C[C@H]1CCCCO[C@H](CN(C)S(=O)(=O)c2ccccc2)[C@@H](C)CN([C@@H](C)CO)C(=O)c2cc(NS(=O)(=O)c3ccc(F)cc3)ccc2O1 | -66 | 97* | -9 | 110* | 70 | 19 | 9
C[C@H]1CN([C@@H](C)CO)S(=O)(=O)c2ccc(C#Cc3ccccc3)cc2O[C@H]1CN(C)C(=O)Nc1ccc2c(c1)OCO2 | -78 | 132* | 1 | 99* | 93 | 4 | 13
COCC(=O)N1C[C@@H](C)[C@@H](OC)CN(C)C(=O)c2cc(NS(C)(=O)=O)ccc2OC[C@H]1C | 6 | 53 | x | x | x | x | x
COc1ccc(NC(=O)Nc2ccc3c(c2)CC(=O)N([C@@H](C)CO)C[C@@H](C)[C@H](CN(C)CC2CCCCC2)O3)cc1 | -90* | 120* | -17 | 99* | 39 | 12 | 104*
O=C(NC[C@@H]1N[C@@H](CO)[C@H]1c1ccc(C2=CCCC2)cc1)c1ccccc1 | -7 | 40 | 6 | x | x | x | x
C[C@@H]1CN([C@@H](C)CO)C(=O)c2cc(NC(=O)CCCN(C)C)ccc2O[C@H]1CN(C)Cc1ccc2c(c1)OCO2 | 34 | x | -1 | x | x | x | x
CCC(=O)NC[C@H]1N[C@H](CO)[C@@H]1c1ccc(-c2ccccc2F)cc1 | -2 | x | -6 | x | x | x | x
C[C@H]1CN([C@@H](C)CO)S(=O)(=O)c2ccc(-c3cncnc3)cc2O[C@@H]1CN(C)Cc1ccccc1 | -11 | 106* | 1 | u | 100* | 18 | 31*
COc1ccc2c3c([nH]c2c1)[C@@H](CO)N(Cc1cccnc1)CC31CN(C(=O)CN(C)C)C1 | -4 | x | -4 | x | x | x | x
C[C@@H]1CN([C@H](C)CO)S(=O)(=O)c2ccc(C3=CCCCC3)cc2O[C@@H]1CN(C)Cc1cccnc1 | -10 | x | -9 | x | x | x | x
CO[C@@H]1CN(C)C(=O)c2ccc(NC(=O)C3CCOCC3)cc2OC[C@@H](C)N(S(=O)(=O)c2ccc(C)cc2)C[C@H]1C | -61 | 16 | -2 | x | x | x | x
O=C(CC1CC1)Nc1ccc2c(c1)[C@H]1C[C@H](CC(=O)N3CCOCC3)O[C@H](CO)[C@H]1O2 | -9 | -46 | 0 | x | x | x | x
CC(=O)N1CC2(C1)[C@@H](c1ccc(-c3ccccc3C)cc1)[C@H](CO)N2C(C)=O | 9 | x | -3 | x | x | x | x
COc1ccc(S(=O)(=O)Nc2ccc3c(c2)C(=O)N([C@@H](C)CO)C[C@@H](C)[C@@H](CN(C)C(=O)Nc2cccc4ccccc24)OCCCC[C@@H](C)O3)cc1 | -29 | 55 | x | x | x | x | x
